Screen size: about 99,000 compounds; about 340 (0.34%) were called active. Cut-off read from the data, not from the text of the source: active = TR-FRET ratio above about 2300; inactive = the rest. For the sample, actives were picked, then their nearest neighbours and some compounds at random.
assay: signal artefacts in PPARgamma/SRC-1 readout – biochemical, TR-FRET emission ratio, artefact control for PPARgamma SRC-1 recruitment agonists, primary screen (AID 1051); conditions: TR-FRET detection artefact counter-screen, at 8 µM, hits give high values

Structure (SMILES)	TR-FRET ratio
CCOc1cc(CNn2c(C)nnc2SCC(=O)NC(C)(C)C)ccc1OCC(=O)NC(C)(C)C	1840 (inactive)
Cc1ccc(NC(=S)N(CCN2CCCCC2)Cc2ccco2)cc1C	1560 (inactive)
CCOC(=O)Cc1csc(NC(=O)COc2ccc3c(C)cc(=O)oc3c2)n1	2450 (active)
COc1ccc(/C=N/NC(=O)Cn2cc(C(F)(F)F)ccc2=O)cc1	1880 (inactive)
CN(NC(=O)C1CC(=O)N(c2ccccc2)C1)C1=NS(=O)(=O)c2ccccc21 (centres undefined)	1810 (inactive)
O=C(CCN1C(=O)c2ccccc2C1=O)NNC(=O)c1ccc(Cl)cc1Cl	2130 (inactive)
CC(CC(=O)O)CC(=O)NNC(=O)c1cccc(Br)c1 (centres undefined)	1850 (inactive)
CC(C)OC(=O)CN1CCN(c2ccc(Cl)cc2)CC1	1890 (inactive)
COc1ccc(S(=O)(=O)N(C)C)cc1NC(=O)CSc1ncccn1	1990 (inactive)
CN(C)c1ccc(N/C=C/C(=O)C(F)(F)F)cc1	2320 (active)
CN1CCN(C(=O)N2c3ccccc3CCc3ccccc32)CC1	1720 (inactive)
Cc1coc(C)c1C(=O)CC1(O)C(=O)N(C)c2ccc(Cl)cc21 (centres undefined)	1870 (inactive)
O=C(CO/N=C/c1ccccc1OC(F)F)NC1CCCC1	2060 (inactive)
Cc1ccccc1CN(c1ccc(C(=O)NCC2CCCO2)cc1)S(C)(=O)=O (centres undefined)	1760 (inactive)
Cc1ccccc1-c1n[nH]c(=S)n1C	1660 (inactive)
CCN(CC)c1ccc(C(=O)c2cnc(/N=C/N(C)C)s2)cc1	1790 (inactive)
Cc1ccc(OC(=O)CCC(=O)Nc2ccc(Br)cc2)cc1	1980 (inactive)
C=CCc1cccc2cc(C(=O)NC3CCCC3)c(=O)oc12	1900 (inactive)
CCC(C)NC(=O)/C=C/c1ccc(S(=O)(=O)NCc2ccco2)cc1 (centres undefined)	1910 (inactive)
O=S(=O)(NCc1ccccc1)c1ccc(S(=O)(=O)N2CCCC2)cc1	1770 (inactive)

Structure (SMILES)	TR-FRET ratio
CCN(CC)C(=O)Cn1cc(S(=O)(=O)CC(=O)NCc2ccc3c(c2)OCO3)c2ccccc21	1870 (inactive)
O=C(Nc1nnc(-c2ccco2)o1)c1ccc(S(=O)(=O)N2CCOCC2)cc1	1880 (inactive)
CC(C)C(c1nnnn1C(C)(C)C)N1CCN(Cc2cccnc2)CC1 (centres undefined)	1760 (inactive)
COc1ccc(S(=O)(=O)N2CCCCCC2)cc1C(=O)OCC(=O)Nc1cc(C)on1	2360 (active)
Cc1cccc(-c2ncc(CN3CCC(CO)(CCCc4ccccc4)CC3)cn2)c1	1880 (inactive)
Cc1nc(N2CCC(C)CC2)c2c(C)c(C(=O)Nc3cc(F)ccc3C)sc2n1	2400 (active)
Cc1ccc(-c2nc(-c3cccnc3)sc2CC(=O)Nc2ccc(C)c(Cl)c2)cc1	2930 (active)
Cc1nc2ccc(NC(=S)N3CCC(C)CC3)cc2nc1C	1940 (inactive)
S=c1[nH]nc(COc2ccccc2)n1-c1ccccc1	1980 (inactive)
O=C(CCc1ccc(S(=O)(=O)N2CCOCC2)cc1)NN=C1CCCCCCC1	1980 (inactive)
Cc1ccc(C(=O)NCC(=O)O)cc1S(=O)(=O)N1CCCCC1	1790 (inactive)
CC1CC(C)(C)NC(=S)N1CCC(=O)N1CCN(Cc2ccccc2)CC1 (centres undefined)	1810 (inactive)
COCc1c(C(=O)N/N=C/C2CC=CCC2)nnn1-c1nonc1N (centres undefined)	1650 (inactive)
CCC(=O)N(Cc1cc2ccccc2[nH]c1=O)c1ccc(OC)cc1	1990 (inactive)
O=C(COC(=O)/C=C/c1cccc(Cl)c1)NCCc1ccccc1	1750 (inactive)
CC(=O)NC1=NN(C(C)=O)C(C)(c2ccc(C)cc2)S1 (centres undefined)	1950 (inactive)
Cc1cccc(OCc2ccc(C(=O)Nc3ccc(F)cc3)cc2)c1	1720 (inactive)
CC1CCCCC1NC(=O)COC(=O)Cc1ccc(Br)cc1 (centres undefined)	1500 (inactive)
CC(C)CCN1C(=O)c2ccc(C(=O)Nc3cccc(S(N)(=O)=O)c3)cc2C1=O	1840 (inactive)
CCc1ccc(CN(C)C(=O)CCc2nnc(-c3ccc(-c4ccccc4)cc3)o2)nc1	1540 (inactive)

Structure (SMILES)	TR-FRET ratio
C/C(=N/OC(=O)c1cccc(C(F)(F)F)c1)c1cnccn1	1580 (inactive)
CC1CCCN(S(=O)(=O)c2ccc(N(C(=O)c3cnccn3)C(C(=O)NC3CCCCC3)c3cccs3)cc2)C1 (centres undefined)	1760 (inactive)
Cc1ccnc(NS(=O)(=O)c2ccc(NC(=O)c3ccc(S(=O)(=O)N(C)C)cc3)cc2)n1	1700 (inactive)
C/C(=N/O)c1ccc(N2C(=O)C3C4C=CC(C3C2=O)C2C3C(=O)N(c5ccc(/C(C)=N/O)cc5)C(=O)C3C42)cc1 (centres undefined)	1760 (inactive)
CSc1nc2ccccc2c(=O)n1Cc1ccc(F)cc1	1720 (inactive)
O=c1c2ccccc2c(-c2ccccc2)nn1Cc1ccccc1	1740 (inactive)
O=C(CCC1CCCN(Cc2ccc(O)c(Cl)c2)C1)NCc1ccccc1F (centres undefined)	1790 (inactive)
COCCNC(=O)C(OC(=O)c1cccs1)c1ccc(F)cc1 (centres undefined)	1860 (inactive)
COC(=O)C(C)N=Cc1ccccc1 (centres undefined)	1960 (inactive)
NC(=O)COC(=O)c1cc(S(=O)(=O)N2CCN(c3ccccc3)CC2)ccc1Cl	1880 (inactive)
Cc1cc(NC(=O)CSc2nc3c(cc2C#N)CCCCC3)no1	1930 (inactive)
Cc1ccc(C2NC(C(=O)O)CS2)cc1 (centres undefined)	1760 (inactive)
CN(CCOc1ccc(Br)cc1)CC(=O)Nc1cccc(S(=O)(=O)NC2=NCCC2)c1	1830 (inactive)
CC(NC(=O)COC(=O)c1ccc2c(c1)OCO2)c1ccccc1 (centres undefined)	1700 (inactive)
Cc1ccc(Sc2ccncc2S(N)(=O)=O)cc1	1560 (inactive)
COc1cccc(-n2nc(C(=O)N3CCN(Cc4ccccc4)CC3)c3ccccc3c2=O)c1	1300 (inactive)
CCN(CCCNC(=O)CSc1cc(=O)n(C)c2cc(Cl)ccc12)Cc1ccccc1	3020 (active)
COC(=O)c1ccc(NC(=S)Nc2cccc(C)n2)cc1	1830 (inactive)
Cc1ccc(-c2cn3cc([N+](=O)[O-])ccc3n2)cc1	1970 (inactive)

— PubChem BioAssay AID1051 (The Scripps Research Institute Molecular Screening Center, 2008)
